# Measurements from PubChem BioAssay (NCATS).
# Results filed as inconclusive are left out. Where a call stands in place of a potency, no number is given. The source made the active and inactive calls. Unless noted, calls follow the shape of the full dose curve.
# Assays:
# [1] = Validation screen for inhibitors of Lassa infection (AID 463096)
# [2] = Inducers of the Endoplasmic Reticulum Stress Response (ERSR) in human glioma: Validation (AID 504836; active = well fitted curve in the direction sought with a large enough effect; an effect the other way counts as inactive or inconclusive)
# How it was run: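 Stably transfected U87-MG glioma cells carrying a GRP78-based luciferase sensor; 16 h compound incubation. Luminescence end-point read 10 min after Bright-Glo addition at room temperature.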
# [3] = qHTS for Inhibitors of the Functional Ribonucleoprotein Complex (vRNP) of Lassa (LASV) Arenavirus: LASV Primary Screen - GLuc reporter signal (AID 1347082; calls by dose curve; tested in HEK293 reporter line; also: nearly all actives have a fitted effect of over 60% in size; also: potency is read from the fitted curve at half-maximal effect)
# [4] = qHTS for Inhibitors of the Functional Ribonucleoprotein Complex (vRNP) of Lassa (LASV) Arenavirus: Viability assay - alamar blue signal for LASV Primary Screen (AID 1347083; calls by dose curve; tested in HEK293 reporter line; also: nearly all actives have a fitted effect of over 80% in size; also: potency is read from the fitted curve at half-maximal effect)
# [5] = qHTS for Inhibitors of the Functional Ribonucleoprotein Complex (vRNP) of Lymphocytic Choriomeningitis Arenaviruses (LCMV): Viability assay - alamar blue signal for LCMV Primary Screen (AID 1347085; calls by dose curve; tested in HEK293 reporter line; also: nearly all actives have a fitted effect of over 80% in size; also: potency is read from the fitted curve at half-maximal effect)
# [6] = molecular target: Nucleoprotein (Lymphocytic choriomeningitis virus (strain Armstrong)) (UniProt P09992); experiment: qHTS for Inhibitors of the Functional Ribonucleoprotein Complex (vRNP) of Lymphocytic Choriomeningitis Arenaviruses (LCMV): LCMV Primary Screen - GLuc reporter signal (AID 1347086); also: nearly all actives have a fitted effect of over 70% in size; also: potency is read from the fitted curve at half-maximal effect
# [7] = Cytotoxicity counterscreen for inhibitors of SARS-CoV-2 cell entry (AID 1645845); also: nearly all actives have a fitted effect of over 50% in size
# How it was run: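 Counterscreen run in the same HEK293-ACE2 line as the pseudotyped-particle entry assay, without particles. Viability after 48 h at 37 C was read as ATP luminescence, scaled between cell-containing and cell-free wells.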
# [8] = Primary qHTS to identify inhibitors of SARS-CoV-2 cell entry (AID 1645846); settings: activity change, negative = inhibition: at 57.1 µM (top of the series) unless noted; also: nearly all actives have a fitted effect of over 45% in size; also: potency is read from the fitted curve at half-maximal effect
# How it was run: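 HEK293-ACE2 (Expi293F, stable hACE2), 1500 cells/well, o/n 37C; cpd 23 nL pin, 1 h; MLV-PP w/ SARS-CoV-2-S (Wuhan-Hu-1, Δ19 C-term); 48 h 37C; Bright-Glo luminescence; normalized vs S-PP and bald PP.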
# [9] = qHTS profiling of the MIPE4 collection as inhibitors of Plasmodium falciparum (DD2) proliferation (Rep 2) (AID 743346; call rule not given here); settings: P. falciparum Dd2 in erythrocytes, SYBR Green DNA, 72 h; at 28.5 µM (top of the series) unless noted
# How it was run: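 Parasite DNA was quantified by SYBR Green I fluorescence (ex 485, em 535 nm) after overnight lysis in saponin/Triton buffer at room temperature. Cultures at 0.3% parasitemia and 2.5% hematocrit were first exposed to compound for 72 h at 37 C; signals were normalised to artemisinin (0.29 uM) and vehicle wells.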
# [10] = molecular target: Alpha-galactosidase (Coffea arabica) (UniProt Q42656); experiment: Counterscreen for Glucocerebrosidase Inhibitors: qHTS Assay for Coffee Bean alpha-Galactosidase at pH 4.5 (AID 957; active = well fitted curve in the direction sought with a large enough effect; an effect the other way counts as inactive or inconclusive)
# How it was run: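 Fluorogenic read-out: 4-methylumbelliferone at Ex 365/Em 440 nm after NaOH/glycine stop (pH 10). Enzyme 2 nM, 4-MU-alpha-galactoside 80 uM, citrate buffer pH 4.5, 20 min RT; normalized to no-enzyme and enzyme controls.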
# [11] = molecular target: Alpha-galactosidase (Coffea arabica) (UniProt Q42656); experiment: Counterscreen for Glucocerebrosidase Inhibitors: qHTS Assay for Coffee Bean alpha-Galactosidase at pH 5.9 (AID 998; active = well fitted curve in the direction sought with a large enough effect; an effect the other way counts as inactive or inconclusive)
# How it was run: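 Enzyme 2 nM + cpd (0.7 nM–77 uM titration) + 4-MU-alpha-Gal 80 uM, pH 5.9 citrate/Tween-20, RT 20 min, NaOH/glycine stop pH 10, fluor 365/440. Normalized to no-enzyme and full-activity controls; Hill-fit AC50.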
# Chain of Alpha-galactosidase (Coffea arabica) (Q42656 whole entry, looked up): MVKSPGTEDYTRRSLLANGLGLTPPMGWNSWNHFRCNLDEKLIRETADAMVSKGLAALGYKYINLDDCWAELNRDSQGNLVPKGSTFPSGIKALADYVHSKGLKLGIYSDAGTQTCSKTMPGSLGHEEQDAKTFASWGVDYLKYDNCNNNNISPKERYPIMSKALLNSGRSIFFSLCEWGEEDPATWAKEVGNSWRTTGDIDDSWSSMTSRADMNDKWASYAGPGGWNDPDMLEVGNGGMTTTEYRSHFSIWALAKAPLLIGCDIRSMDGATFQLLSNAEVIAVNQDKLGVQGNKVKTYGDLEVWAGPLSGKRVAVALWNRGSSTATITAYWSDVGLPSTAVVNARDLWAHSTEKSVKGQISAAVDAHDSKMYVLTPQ
# Chain of Nucleoprotein (Lymphocytic choriomeningitis virus (strain Armstrong)) (P09992 whole entry, looked up): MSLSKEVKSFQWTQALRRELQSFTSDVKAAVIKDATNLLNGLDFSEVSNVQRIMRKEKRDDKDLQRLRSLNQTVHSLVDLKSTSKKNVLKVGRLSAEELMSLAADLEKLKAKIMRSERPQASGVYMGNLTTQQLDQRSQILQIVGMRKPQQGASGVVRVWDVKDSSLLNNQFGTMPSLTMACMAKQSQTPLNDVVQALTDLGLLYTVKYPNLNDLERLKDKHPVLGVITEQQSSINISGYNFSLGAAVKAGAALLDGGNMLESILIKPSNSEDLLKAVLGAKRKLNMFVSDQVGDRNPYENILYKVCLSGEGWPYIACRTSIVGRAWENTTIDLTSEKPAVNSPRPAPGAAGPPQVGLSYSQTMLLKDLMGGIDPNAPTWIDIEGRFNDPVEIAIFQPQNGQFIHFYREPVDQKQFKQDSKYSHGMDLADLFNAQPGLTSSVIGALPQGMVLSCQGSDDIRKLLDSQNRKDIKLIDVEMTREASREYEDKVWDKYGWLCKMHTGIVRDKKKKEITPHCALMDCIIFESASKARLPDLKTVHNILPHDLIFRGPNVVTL
SMILES,Potency [1],outcome [2],Potency [3],Potency [4],Potency [5],Potency [6],Potency [7],Potency [8],"parasite growth, % of control (lower = inhibition) [9]","activity change, negative = inhibition [8]",outcome [10],outcome [11]
CCCCS(=N)(=O)CCC(N)C(=O)O (configuration not stated),inactive,inactive,inactive,inactive,inactive,inactive,inactive,,,,,
Cc1csc(-c2nnc(Nc3ccc(Oc4ncccc4-c4ccnc(N)n4)cc3)c3ccccc23)c1,,,inactive,6.85 µM (active),19.3 µM (active),inactive,,15.8 µM (active),,,,
C[C@@H](c1ncncc1F)[C@](O)(Cn1cncn1)c1ccc(F)cc1F,,,inactive,inactive,inactive,inactive,inactive,,115%,-26.1%,,
C[C@@H]1CC[C@@]2(OC1)OC1CC3C4CC=C5CC(O)CCC5(C)C4CCC3(C)C1[C@@H]2C (some centres not stated),,,inactive,inactive,inactive,inactive,,,,-1.34%,,
CC[C@H](C=C[C@@H](C)[C@H]1CC[C@H]2[C@@H]3CC=C4C[C@@H](O)CC[C@]4(C)[C@@H]3CC[C@]12C)C(C)C,,,inactive,inactive,inactive,inactive,inactive,inactive,117% [at 9.64 µM],,,
O=C(O)c1ccccc1C(=O)Nc1ccc(-c2ccccc2)cc1,,,inactive,inactive,inactive,inactive,inactive,inactive,82.2%,,,
COC1CCC(N(C(=O)C2CCC(C)CC2)c2cc(C3=CCCCC3)sc2C(=O)O)CC1 (configuration not stated),,,inactive,inactive,inactive,inactive,inactive,,44.7%,1.37%,,
CCCNC(=O)Nc1ccc(Oc2ncnc3cc(OC)c(OC)cc23)cc1Cl,,,inactive,inactive,inactive,inactive,inactive,,30.3%,-16.7%,,
CCC(C)N(C)C(=O)c1cc2ccccc2c(-c2ccccc2Cl)n1 (configuration not stated),inactive,inactive,inactive,inactive,inactive,inactive,inactive,,,,,
Cc1ccc(C(=O)N(CCCN)[C@@H](c2oc3cc(Cl)ccc3c(=O)c2Cc2ccccc2)C(C)C)cc1,,,inactive,inactive,inactive,inactive,,,,-98.4%,,
C[C@H](Cc1ccc(O)c(O)c1)[C@@H](C)Cc1ccc(O)c(O)c1,inactive,inactive,inactive,inactive,inactive,inactive,inactive,,,,inactive,inactive
CC(C)N(CCC(=O)c1ccc2ccccc2c1)Cc1ccccc1,,inactive,inactive,inactive,inactive,inactive,inactive,,,,inactive,inactive
Oc1cc2c(cc1O)C1c3ccc(O)c(O)c3OCC1(O)C2 (configuration not stated),,,inactive,inactive,inactive,inactive,,,,-5.64%,,
N#C/C(=C\c1ccc(O)c(O)c1)C(=O)NCc1ccccc1,inactive,inactive,inactive,inactive,inactive,inactive,inactive,,,,inactive,inactive
CC[C@H](CC#N)OC(=O)N[C@@H](C)c1cccc(NC(=O)Nc2ccc(-c3cnco3)c(OC)c2)c1,,,1.53 µM (active),0.769 µM (active),0.968 µM (active),0.769 µM (active),,,,-97.5%,,
CNC(=O)Nc1ccc(-c2nc(N3CC4CCC(C3)O4)c3cnn(C4CCC5(CC4)OCCO5)c3n2)cc1,,,0.0153 µM (active),0.0049 µM (active),0.0153 µM (active),0.0273 µM (active),,,,-83.7%,,
Cc1nc(C(=O)NCC(=O)O)c(O)c2ccc(Oc3ccccc3)cc12,,,inactive,inactive,inactive,inactive,,,,-9.8%,,
CNC(=O)c1ccc(C)c(-n2c(C)cc(OCc3ccc(F)cc3F)c(Br)c2=O)c1,,,inactive,inactive,inactive,inactive,,22.4 µM (active),,,,
O=[N+]([O-])c1ccc(Nc2ccccc2-c2ccccc2)c2nonc12,,,inactive,inactive,inactive,inactive,,7.94 µM (active),,,,
CC(=O)NC(CS)C(=O)O (configuration not stated),,,inactive,inactive,inactive,inactive,,,,-1.31%,,
Cn1cnc(-c2cc3nccc(Oc4ccc(NC(=S)NC(=O)Cc5ccccc5)cc4F)c3s2)c1,,,inactive,inactive,inactive,inactive,,8.91 µM (active),,,,
COc1ccc(CCC(=O)Nc2nc3ccc(Cl)cc3s2)cc1OC,,,inactive,inactive,inactive,inactive,inactive,inactive,46.1%,,,
CCn1nnc2c(N3CCOCC3)nc(-c3ccc(NC(=O)Nc4ccc(C(=O)N5CCN(C)CC5)cc4)cc3)nc21,,,0.0544 µM (active),0.0243 µM (active),0.0306 µM (active),0.0385 µM (active),,,,-84.5%,,
